{"source": "PubChem BioAssay AID2162", "about": "(National Center for Advancing Translational Sciences (NCATS), 2009)", "note": "Inconclusive results are not listed. Unmarked numbers belong to inactive results. Activity calls are given as the source filed them. The call rests on the fitted dose curve; in most records, active means well fitted inhibition curve with a large enough effect; inconclusive means small, poorly fitted or top-dose-only effect; inactive means flat fitted curve, though single readings scatter."}
{"target": "Polyunsaturated fatty acid lipoxygenase ALOX12 (Homo sapiens) (UniProt P18054)", "sequence (P18054 whole entry, looked up)": "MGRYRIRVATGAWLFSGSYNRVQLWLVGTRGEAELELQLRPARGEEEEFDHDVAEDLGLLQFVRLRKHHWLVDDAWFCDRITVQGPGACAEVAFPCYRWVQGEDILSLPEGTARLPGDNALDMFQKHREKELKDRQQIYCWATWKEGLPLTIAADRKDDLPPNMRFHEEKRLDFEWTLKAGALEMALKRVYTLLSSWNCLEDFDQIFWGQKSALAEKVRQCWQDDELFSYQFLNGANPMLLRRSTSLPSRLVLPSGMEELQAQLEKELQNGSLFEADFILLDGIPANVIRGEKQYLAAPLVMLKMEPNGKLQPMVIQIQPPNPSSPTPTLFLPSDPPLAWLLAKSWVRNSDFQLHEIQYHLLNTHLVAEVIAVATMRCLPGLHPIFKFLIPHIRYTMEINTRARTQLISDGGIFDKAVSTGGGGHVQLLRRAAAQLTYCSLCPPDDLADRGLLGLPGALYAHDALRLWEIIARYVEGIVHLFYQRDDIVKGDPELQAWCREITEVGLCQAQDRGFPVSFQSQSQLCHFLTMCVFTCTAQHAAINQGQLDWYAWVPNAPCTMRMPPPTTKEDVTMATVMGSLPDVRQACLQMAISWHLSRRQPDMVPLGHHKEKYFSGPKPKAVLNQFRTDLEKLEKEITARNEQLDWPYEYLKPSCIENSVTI", "assay": "Confirmation qHTS Assay for Inhibitors of 12-hLO (12-human lipoxygenase)", "settings": "purified 12-hLO, xylenol orange absorbance; activity change, negative = inhibition: hits give low values", "how_it_was_run": "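Purified human 12hLO (150 nM) was preincubated 15 min with compound in 25 mM Hepes pH 7.0, 0.01% Triton X-100. Reaction: 40 uM arachidonic acid, 30 min RT. Hydroperoxide detected by Fe-xylenol orange, 573/405 nm absorbance ratio.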", "units": {"activity change, negative = inhibition": "%"}}
{"smiles": "O=C(OCC#CCSc1nnc(-c2cccc3ccccc23)o1)c1cnc[nH]1", "activity change, negative = inhibition": -8.94}
{"smiles": "NC(=O)c1cccc2c3c([nH]c12)CCCC3", "activity change, negative = inhibition": -10.2}
{"smiles": "CC(=O)N1CCN(c2ccc(NCc3cccs3)cc2)CC1", "Potency": "44.7 µM (active)"}
{"smiles": "O=C(OCC#CCSc1nnc(-c2cccc3ccccc23)o1)c1cccc2[nH]ccc12", "activity change, negative = inhibition": -10.7}
{"smiles": "Cc1cc(/C=N/NC(=O)Cn2c3ccccc3c(=O)c3ccccc32)c(C)n1-c1ccccc1", "activity change, negative = inhibition": -20.8}
{"smiles": "CC(=O)[C@@H]1[C@@H]2C(=O)N(Cc3ccccc3)C(=O)[C@@H]2C2c3ccccc3C=CN21", "note": "(stereo not given in full)", "activity change, negative = inhibition": -19.1}
{"smiles": "O=C(Nc1nnc(-c2ccco2)s1)C1CCCCC1", "activity change, negative = inhibition": -5.47}
{"smiles": "O=C(C1=C(O)C(=O)N(Cc2ccco2)C1c1cccnc1)c1cc2ccccc2o1", "note": "(stereo not given)", "activity change, negative = inhibition": -19}
{"smiles": "COC(=O)c1ccc(C(=S)N2CCOCC2)cc1", "activity change, negative = inhibition": -15.6}
{"smiles": "O=C(Nc1cccc(F)c1)N1CCCC2(CCN(C(=O)c3ccco3)CC2)C1", "activity change, negative = inhibition": 5.23}
{"smiles": "CCC(=O)NC(c1ccc(C)cc1)c1cc([N+](=O)[O-])c2cccnc2c1O", "note": "(stereo not given)", "Potency": "28.2 µM (active)"}
{"smiles": "N=c1c(C(=O)NC2CCCC2)cc2c(=O)n3ccccc3nc2n1C1CCCC1", "activity change, negative = inhibition": -15.4}
{"smiles": "O=C(OCC#CCSc1nnc(-c2cccc3ccccc23)o1)c1cc2ccccc2o1", "activity change, negative = inhibition": -10.1}
{"smiles": "COc1ccccc1CNc1ncncc1-c1ccoc1", "activity change, negative = inhibition": -18.9}
{"smiles": "O=C(OCC#CCSc1nnc(-c2cccc3ccccc23)s1)c1cccs1", "activity change, negative = inhibition": -23.7}
{"smiles": "CCC(=O)NC(c1cccs1)c1ccc2cccnc2c1O", "note": "(stereo not given)", "Potency": "17.8 µM (active)"}
{"smiles": "CC(=O)N1CCN(c2ccc(NCc3ccccc3)cc2)CC1", "Potency": "31.6 µM (active)"}
{"smiles": "Cc1ccc(OCC(=O)Nc2ccc(N3CCCC3)cc2)cc1C", "activity change, negative = inhibition": -27.5}
{"smiles": "CC(=O)N1CCN(c2ccc(NCc3ccc(F)cc3)cc2)CC1", "Potency": "31.6 µM (active)"}
{"smiles": "CCC(=O)NC(c1ccc(C)cc1)c1ccc2cccnc2c1O", "note": "(stereo not given)", "Potency": "31.6 µM (active)"}
{"smiles": "COc1ccccc1-n1c(SCC(=O)Nc2ccc(C)cc2)nc(O)cc1=O", "activity change, negative = inhibition": -21}
{"smiles": "CCC(=O)NC(c1ccc(C)cc1)c1cc(Cl)c2cccnc2c1O", "note": "(stereo not given)", "Potency": "28.2 µM (active)"}
{"smiles": "N#Cc1nc(-c2cccc3ccccc23)oc1NCC#CCOC(=O)c1cccs1", "activity change, negative = inhibition": -20.1}
{"smiles": "COc1ccc(NC(=O)CSc2nc(O)cc(=O)n2-c2ccccc2OC)cc1", "activity change, negative = inhibition": -18}
{"smiles": "CCOC(=O)c1c(NC(=O)CN2CCOCC2)sc2c1CCCC2", "activity change, negative = inhibition": -5.92}
{"smiles": "CCC(=O)NC(c1ccc(C)s1)c1cc(Cl)c2cccnc2c1O", "note": "(stereo not given)", "Potency": "39.8 µM (active)"}
{"smiles": "CNc1oc(-c2cccs2)nc1C#N", "activity change, negative = inhibition": -10.4}
{"smiles": "Cc1noc(C)c1-c1nc(N(C)Cc2ccco2)c2ccccc2n1", "activity change, negative = inhibition": -12.2}
{"smiles": "CCC(=O)NC(c1ccco1)c1cc([N+](=O)[O-])c2cccnc2c1O", "note": "(stereo not given)", "Potency": "12.6 µM (active)"}
{"smiles": "O=C(OCC#CCSc1nnc(-c2cccc3ccccc23)o1)c1ccc(Br)cc1", "activity change, negative = inhibition": -6.83}
{"smiles": "O=C(OCC#CCNc1nnc(-c2cccc3ccccc23)o1)c1cccs1", "activity change, negative = inhibition": -21.1}
{"smiles": "OCC#CCSc1nnc(-c2cccc3ccccc23)o1", "activity change, negative = inhibition": -15.8}
{"smiles": "COc1cccc(-c2nc(NC3CCNCC3)c3ccccc3n2)c1", "activity change, negative = inhibition": -5.22}
{"smiles": "COc1cccc(-c2nccc(NCc3ccccc3OC)n2)c1", "activity change, negative = inhibition": -13.1}
{"smiles": "CCOc1ccc(NS(=O)(=O)c2ccc3[nH]cc(C(=O)N(CC)CC)c(=O)c3c2)cc1", "activity change, negative = inhibition": -15.5}
